Screens deposited in PubChem by Columbia University Molecular Screening Center.
Shown are actives, neighbours in structure and some others; about 1.1% of the full set was active somewhere.
cytoskel mod: cytoskeleton assembly modification; HUVEC TNFa F-actin phalloidin imaging, high content; inhibition, % at 2 µM; 0.18% of 91,000 active; AID 836;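 active means inhibition above the batch mean plus 3 SD and confirmed as a hit by visual image inspection, cut at about 30% in these data, passing the limit was not always enough; inconclusive means above the inhibition threshold but rejected on visual inspection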
E-sel TNF inh: blocks E-selectin expression induced by TNF alpha; HUVEC TNFa-induced E-selectin immunofluorescence, high content; inhibition, % at 2 µM; 0.71% of 120,000 active; AID 1246;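 active means inhibition above the batch mean plus 3 SD, and confirmed as a hit on visual image review, cut at about 43% in these data; inconclusive means passes the inhibition cutoff but fails visual image review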
HUVEC tox TNFa: toxic to HUVEC cells under TNF alpha stimulation; HUVEC TNFalpha-stimulated, Hoechst cell count, imaging; cell count reduction, % at 2 µM; 0.17% of 93,000 active; AID 848;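 active means cell count reduction exceeding the screen mean by over 5 SD, scaled to untreated wells per plate, cut at about 78% in these data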;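 further: cells counted after 24 h of TNF alpha exposure following the 1 h pretreatment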
VCAM1 TNFa inh: reduces TNF alpha induced VCAM1 expression in HUVEC. inhibition, % at 2 µM. HUVEC TNFa-induced VCAM-1 immunofluorescence, high-content imaging. 0.48% of 95,000 active;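 active means inhibition above the batch mean plus 3 SD, with images confirmed as a hit by eye, cut at about 37% in these data; inconclusive means inhibition above that limit but hit not confirmed in images; inactive means inhibition not above that limit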
Hits are given with their value; . = inactive; ? = inconclusive; / = no result given.

SMILES	cytoskel mod	E-sel TNF inh	HUVEC tox TNFa	VCAM1 TNFa inh
Cc1cc(=O)n2nc(-c3ccccc3)sc2c1C#N	/	95	/	/
O=C(Cc1ccc(Cl)cc1Cl)OCC(=O)N1CCN(C(=O)c2ccco2)CC1	/	.	/	/
COC(=O)CSCC(=O)Nc1nnc(-c2cccc(C)c2)s1	/	.	/	/
Cn1c(C(=O)NCCN2CCOCC2)cc2sccc21	.	/	88	.
O=C(c1ccccc1F)N1CCN(c2ccccc2F)CC1	/	91	/	/
COC(=O)c1[nH]c2cc(OC)ccc2c1NC(=O)CN1CCC(C(N)=O)CC1	/	.	/	/
O=C(Nc1ccccc1C(=O)N/N=C/c1ccco1)c1ccc(F)cc1	/	94	/	/
O=C(c1ccccc1C(=O)N1CCN(c2ccccc2F)CC1)N1CCN(c2ccccc2F)CC1	/	.	/	/
CCCCc1c(O)nc(SCC(=O)Nc2ccc3c(c2)CCC3)[nH]c1=O	/	60	/	/
CCn1c2ccccc2c2cc(NC(=O)c3cc(OC)cc(OC)c3)ccc21	/	.	/	/
CCn1c(=O)n(CC(=O)Nc2ccc(F)cc2)c(=O)c2ccccc21	/	.	/	/
Cc1ccc(N/N=C/c2ccc3c(c2)OCCO3)cc1Cl	/	.	/	/
COc1ccc(-c2cc3ccccc3oc2=O)cc1NC(=O)c1ccc([N+](=O)[O-])o1	.	.	/	74
O=C(Nc1ccccc1)c1cccnc1N1CCCC1	.	.	.	.
CC(C)Oc1ccccc1C1CC(=O)Nc2cc3c(cc21)OCO3 (stereo not given)	.	/	.	85
Cc1ccccc1NC(=O)c1ccccc1NC(=O)c1ccco1	.	.	.	.
COc1ccc(Cl)cc1NC(=O)CSc1nnc(CN2CCOCC2)n1-c1ccc(Cl)cc1	.	.	.	.
Cc1cc2cc(C=C(C#N)C#N)c(Cl)nc2cc1C	/	58	/	/
CCSc1nc2ccccc2n1C(=O)/C=C/c1ccc(OC)c(OC)c1	/	100	/	/
CC(C)NC(=O)CCn1nc(-c2ccc(Cl)cc2)c2ccccc2c1=O	/	.	/	/
O=S1(=O)CCC(NC(=S)N2CCCCCC2)C1 (stereo not given)	/	70	/	/
COc1ccc(NC(=O)c2cc3c(Cl)nc4ccccc4c3s2)c(OC)c1	/	63	/	/
CC(=O)N1CCc2cc(Br)cc(S(=O)(=O)NCCCN3CCC(C)CC3)c21	.	.	.	.
COc1ccc(C(=O)Nn2c(CCC(=O)O)ccc2-c2ccc(C)cc2)cc1OC	/	.	/	/
Cn1c2c(c(=O)n(C)c1=O)C(c1ccc(Cl)cc1)C(C#N)=C(N)O2 (stereo not given)	/	.	/	/
SMILES	cytoskel mod	E-sel TNF inh	HUVEC tox TNFa	VCAM1 TNFa inh
O=C(c1ccc([N+](=O)[O-])cc1)N(Cc1ccc(Cl)cc1)N1C(=O)CCCC1=O	.	.	.	46
Cc1ccc(Cc2cnc(NC(=O)/C(C#N)=C/c3ccc(-c4ccccc4[N+](=O)[O-])o3)s2)cc1	.	51	.	.
O=C(NCc1ccccc1)N1CCN(c2ccc(F)cc2)CC1	.	.	.	.
COc1cc(NC(=O)c2cc3c(Cl)nc4ccccc4c3s2)cc(OC)c1OC	/	.	/	/
CN(C)c1ncc(S(=O)(=O)c2ccc(Cl)cc2)c(-c2ccccc2)n1	.	.	.	.
CCC1Sc2ccccc2N(CC(=O)NCc2ccc3c(c2)OCO3)C1=O (stereo not given)	/	95	/	/
C=CCSc1nc2ccccc2n1C(=O)/C=C/c1cc(OC)c(OC)c(OC)c1	.	66	.	92
CCn1c2ccccc2c2cc(NC(=O)c3cc(OC)c(OC)c(OC)c3)ccc21	.	.	.	95
CC1C/C(=C/c2ccccn2)C(=O)/C(=C/c2ccccn2)C1 (stereo not given)	/	100	/	/
c1ccc(Cc2nnc(-c3ccccc3)o2)cc1	.	.	.	.
N=c1oc2c3c4c(cc2cc1C(=O)Nc1ccccc1)CCCN4CCC3	43	.	.	.
COc1cc(-c2nnc3n2N=C(c2ccccc2)CS3)cc(OC)c1OC	.	.	.	54
O=C1CC(c2ccc(Cl)cc2)n2nc(N3C(=O)CCC3=O)nc2N1 (stereo not given)	.	.	.	.
O=c1c2ccccc2n2c(-c3cccc(F)c3)nnc2n1Cc1ccccc1	/	74	/	/
O=C1CC(N(Cc2ccc3c(c2)OCO3)C(=O)Nc2ccc(F)cc2)C(=O)N1c1ccccc1 (stereo not given)	.	.	.	.
Cc1ccccc1C(=O)Nc1ccccc1C(=O)N/N=C\c1ccco1	.	.	.	.
O=C(NCCCN1CCOCC1)c1cccnc1SCc1ccccc1Cl	/	.	/	/
CCOC(=O)c1c(NC(=O)COC)sc2c1CCCC2	.	53	.	.
COc1cc(C(=O)NC2CCCc3ccccc32)ccc1OCC(=O)Nc1ccc(F)cc1 (stereo not given)	/	.	/	/
